# This is a sample that favours compounds with a hit; in the whole collection about 9.2% have one here.
# Rab9 promoter act = activators of Rab9 promoter; Huh7 Rab9 promoter-luciferase reporter, luminescence, 24 h; Potency, µM (top dose mostly 9.22 µM), for the others: top-dose activation, negative = inhibition, hits mostly activators; 2.8% of 320,000 active; AID 485297; also: % of control where 0% means no effect; nearly all actives have a fitted effect of over 60% in size
#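 Rab9 promoter-driven luciferase in stably transfected Huh7 cells; 1500 cells/well rested 2 h, exposed to compound in DMSO for 24 h at 37 °C, 5% CO2. Luminescence read 10 min after adding luciferase reagent at ambient temperature.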
# ELG1 genotox = inducers of genotoxicity in HEK293T ELG1-luciferase cells; HEK293T ELG1-luciferase reporter, luminescence, 16 h; Potency, µM (titrated, usually from 46 µM), inactives show top-dose activity change, positive = activation, usual class: activators; 1.3% of 330,000 active; also: % of control where 0% means no effect; nearly all actives have a fitted effect of over 60% in size
#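 HEK293T cells expressing luciferase-tagged ELG1 were exposed to compound or DMSO vehicle for 16 hr at 37 °C and 5% CO2. Luciferase activity was then measured with ONE-Glo after 30 min at room temperature.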
# ELG1 repair inh = blocks ELG1-dependent DNA repair in HEK293T cells | HEK293T ELG1-luciferase reporter, luminescence, 16 h; DNA damage induced by 5-fluorouridine | Potency, µM (doses to about 46.1 µM), without a hit: at the top dose activity change, negative = inhibition, most hits filed as inhibitors | 2.3% of 330,000 active | AID 504467; also: % is scaled to controls: 0 for no effect and ±100 for the full control effect; nearly all actives have a fitted effect of over 55% in size
#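 DMSO vehicle served as the neutral condition. Each well held 2,000 cells given 5-fluorouridine plus compound; after 16 hr at 37 °C/5% CO2, ONE-Glo was added and luciferase measured 30 min later.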
# FLuc modulator = firefly luciferase modulation, counter-screen for miR-21 project | purified FLuc, Km substrates, luminescence inhibition | Potency, µM (top dose mostly 57.5 µM), without a hit: top-dose activity change, negative = inhibition, hits mostly inhibitors | 6.9% of 360,000 active | AID 588342;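 also: plate controls were vehicle for no effect and reference inhibitor for full effect; nearly all actives have a fitted effect of over 55% in size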
# Target sequence (P08659 whole entry, looked up): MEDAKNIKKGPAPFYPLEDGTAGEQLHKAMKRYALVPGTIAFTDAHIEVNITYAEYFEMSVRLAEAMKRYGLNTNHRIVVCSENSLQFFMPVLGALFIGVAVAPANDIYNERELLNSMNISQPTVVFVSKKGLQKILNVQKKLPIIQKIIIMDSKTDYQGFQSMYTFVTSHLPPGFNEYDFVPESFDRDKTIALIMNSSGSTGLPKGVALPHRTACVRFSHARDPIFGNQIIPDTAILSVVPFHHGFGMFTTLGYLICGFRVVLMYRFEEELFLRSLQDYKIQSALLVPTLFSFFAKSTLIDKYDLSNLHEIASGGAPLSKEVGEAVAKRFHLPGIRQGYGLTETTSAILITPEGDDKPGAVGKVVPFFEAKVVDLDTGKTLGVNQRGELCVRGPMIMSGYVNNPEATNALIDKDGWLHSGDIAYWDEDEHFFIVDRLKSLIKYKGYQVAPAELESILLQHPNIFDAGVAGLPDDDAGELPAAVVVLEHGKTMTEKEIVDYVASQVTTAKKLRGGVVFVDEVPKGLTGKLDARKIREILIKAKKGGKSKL
#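 Purified P. pyralis luciferase (10nM final) with 10uM D-luciferin and 10uM ATP (Km levels) in 50mM Tris acetate pH 7.5, 10mM Mg acetate, 0.01% Tween-20, 0.05% BSA; qHTS 6-point titration, ~60 µM downward; luminescence read.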
# SMN2 splice up = enhancers of SMN2 splice variant expression; Potency, µM (titrated, usually from 46.1 µM), for the others: at the top dose activity change, positive = activation, hits mostly activators; HEK293 SMN2-luciferase splicing reporter, luminescence, 30-36 h; 2.8% of 210,000 active; AID 1458; also: % of control where 0% means no effect; nearly all actives have a fitted effect of over 55% in size
#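 HEK293 cells carry an SMN2 minigene-luciferase reporter in which exon 7 inclusion puts luciferase in frame. Cells were seeded at 2000 cells/well, attached for 10-12 hours, then exposed to compounds for 30-36 hours at 37C before ONE-Glo luminescence.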
# NPC1 prom act = activators of NPC1 promoter; Huh7 NPC1 promoter luciferase reporter, 24 h; Potency, µM (series often up to 9.22 µM), for inactives: at the top dose activation, hits mostly activators; 2.4% of 320,000 active; AID 485313; also: % of control where 0% means no effect; nearly all actives have a fitted effect of over 60% in size
#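 NPC1 promoter–luciferase Huh7 cells; 24 h compound; luminescence.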
# * = called active by the depositor; ? = inconclusive; / = not tested or not shown; ! = not confirmed by another sample; [ ] = remark or other dose. Calls follow the shape of the dose curve; as a rule, active = well fitted curve in the direction sought with a large enough effect; inconclusive = small, poorly fitted or top-dose-only effect, or another doubt; inactive = no such curve, though single readings can be large; an effect the other way counts as inactive or inconclusive. Potency is read from the fitted curve at half-maximal effect.
SMILES,Rab9 promoter act,ELG1 genotox,ELG1 repair inh,FLuc modulator,SMN2 splice up,NPC1 prom act
CC1=NN(c2ccccc2)C(=O)/C1=C/C=C/c1ccccc1,3%,-12%,21µM*,?,17%,8%
CC(C)(C)c1ccc(C(=O)c2c[nH]c(C(=O)NCCCn3ccnc3)c2)cc1,5%,1%,?,19µM*,-50%,24%
CCCOc1cc(N(CC)CC)ccc1/C=C(/C#N)c1nc2ccc(C)cc2[nH]1,0%,-7%,4.6µM*,-9%,/,-10%
C#CC(C)(C)NC(=O)c1ccc(-c2ccccc2F)cc1,?,?,?,19µM*,/,?
O=C(c1ccccc1)N1CCN(Cc2ccc3c(c2)OCO3)CC1,-5%,-1%,-17%,-1%,/,2%
CCCCN(C)C(=O)Cn1cnc2sc(C)c(S(=O)(=O)N3CCN(c4ccccc4OC)CC3)c2c1=O,-2%,-17%,5.2µM*,0%,7%,-2%
O=[N+]([O-])c1cc(S(=O)(=O)Nc2cccc(Cl)c2)ccc1N/N=C/c1ccc(N2CCOCC2)cc1,-8%,-3%,-1%,?,/,0%
CCc1c(C)nc2cc(-c3ccc(OC)c(OC)c3)nn2c1N1CCCC1,-13%,-18%,13µM*,?,/,-1%
COc1ccc2cc(C(=O)/C=C/c3cc(OC)c(OC)c(OC)c3)ccc2c1,-4%,-5%,-16%,21µM*,/,1%
Cc1ccc(-n2ncc(C(=O)NCCN3CCCC3)c2C2CCN(C(=O)OC(C)(C)C)CC2)cc1C,/,/,/,-1%,/,/
CN1c2ccc(Cl)cc2C(=O)NC1c1ccc([N+](=O)[O-])s1 (stereo unspecified),-4%,-5%,21µM*,3%,/,-2%
NC(=O)[C@@H]1CCCN1Cc1nc(-c2cccs2)no1,-2%,3%,10%,-3%,/,1%
Cc1sc(NC(=O)Nc2ccccc2)c(C(N)=O)c1C,2µM*,9%,?,7.6µM*,/,?
COc1ccc(NC(=S)Nc2ccc(S(N)(=O)=O)cc2)c(OC)c1,-5%,0%,-3%,-1%,/,0%
CCOC(=O)C1=C(C)C/C(=N\NC(=O)c2ccccc2O)CC1,?,26%,?,7.6µM*,/,?
CCc1nn(C(CC)C(=O)NCC(C)c2ccccc2)c(=O)c2cc3occc3n12 (stereo unspecified),-5%,0%,-16%,2%,/,0%
OC(c1ccc(Cl)cc1)C(O)c1nc2ccccc2[nH]1 (stereo unspecified),-5%,-2%,-3%,-1%,-9%,-1%
O=C(CCCC(=O)OCC(=O)c1ccc(Cl)cc1)NC1CCCCC1,4%,3%,8%,12µM*,/,3%
COc1cccc(OCc2nc3ccccc3n2C)c1,/,/,/,11µM*,16µM*,/
Cc1ccc(NC(=O)Nc2ccc(C(=O)N3CCOCC3)cc2)cc1,-3%,-7%,-1%,0%,3%,3%
Cn1cc(S(=O)(=O)c2ccc(Cl)cc2)c(=O)c2cc(F)c(N3CCCCCC3)cc21,/,/,/,-3%,/,/
Cc1ccc(S(=O)(=O)N2C[C@@H]3[C@H]4CC[C@H](C4)[C@@H]3[C@@H](C)[C@H]2c2ccco2)cc1,/,0%,-7%,/,/,/
COc1cc(C(=O)OCC(=O)Nc2c(F)cccc2F)cc(OC)c1C,4%,5%,19%,-3%,-7%,-5%
Cc1cccc(-c2nc3nc(C)cc(NC(C)c4ccccc4)n3n2)c1 (stereo unspecified),/,/,/,17µM*,/,/
Cc1ccnc(N=Cc2c(O)ccc3oc4c(c23)CCCC4)c1,-5%,-7%,?,-8%,-2%,-2%
SMILES,Rab9 promoter act,ELG1 genotox,ELG1 repair inh,FLuc modulator,SMN2 splice up,NPC1 prom act
COc1cccc(-c2ccc3ncnc(NCc4cccc(F)c4)c3c2)c1,-2%,/,/,-1%,/,-2%
Cc1cccc(N2CCN(C(=O)c3ccc(NC(=O)c4nsc5ccccc45)cc3)CC2)c1C,/,/,/,6µM*,/,/
O=C(c1ccccc1Br)N(Cc1ccco1)Cc1ccco1,/,/,/,-14%,-3%,/
COCCCNC(=O)C[C@H]1C[C@H](C(=O)N2CCCCC2)[C@@]2(C)c3[nH]c4cc(-c5ccco5)ccc4c3CCN2C1=O,/,-4%,-26%,/,/,/
Cc1ccccc1OC(=O)CSc1nnc(-c2ccc3c(c2)OCO3)o1,/,/,/,-4%,/,/
O=C(CSc1nnc(NC(=O)c2ccco2)s1)Nc1ccc(F)cc1,19%,4%,?,15µM*,26%,11%
COC(=O)COc1cccc(NC(=O)c2cc(OC)cc(OC)c2)c1,-4%,1%,3%,?,-22%,-3%
CN(C)S(=O)(=O)c1ccc(Cl)c(NC(=O)COC(=O)/C=C/c2cnc3ccccc3n2)c1,9%,4%,3%,11µM*,/,1%
Cc1ccc(Cl)cc1-n1c(=O)cc(N2CCN(c3ccccc3)CC2)[nH]c1=O,/,/,/,-14%,/,/
Cn1c(=O)cc(C(=O)N/N=C/c2ccc(Cl)cc2)[nH]c1=O,-5%,-3%,2%,12µM*,/,-3%
c1coc(-c2nnc(-c3cccs3)o2)c1,?,?,?,?,11µM*,?
Cc1ccc(Nc2ncnc3c2nc2n3CCCC2)cc1F,/,/,/,13µM*,/,/
O=C1COc2ccc(S(=O)(=O)CCC(=O)N3CCN(c4cccc(C(F)(F)F)c4)CC3)cc2N1,-18%,-11%,?,-2%,/,-2%
O=C(/C=C\Nc1ccc2c(c1)OCO2)c1cccs1,0.56µM*,1µM*,?,0.12µM*,/,1.4µM*
CCOc1ccc(-n2nc3cc(C)c(NC(=O)CC)cc3n2)cc1,/,/,/,?,-10%,/
Cc1cccc(N2CCN(C(=O)CNC(=O)Cc3ccccc3)CC2)c1C,/,-4%,?,/,/,/
Cc1csc(NC(=O)c2ccncc2)n1,8%,1%,?,?,/,-1%
CCOC(=O)c1c(C)[nH]c(C=Nc2ccccc2)c1O,?,3%,-3%,2%,?,?
CCC(=O)Nc1ccc2nc(C3CC3)n(Cc3ccccc3)c(=O)c2c1,3.5µM*,8.2µM*,?,?,?,?
CC1(C)CC(NC(=O)c2ccc(Cl)c(Cl)c2)CC(C)(C)N1,-2%,0%,13%,-1%,/,2%
FC(F)(F)c1cnc2c(c1)[nH]c(=S)n2-c1ccc(Cl)cc1,-1%,-14%,16µM*,1%,/,-5%
CC1CCC(NC(=O)c2ccc(NC(=O)CC3SC(N4CCCC4)=NC3=O)cc2)CC1 (stereo unspecified),2.2µM*,19%,?,?,/,2.5µM*
